Molecules are shown by their SMILES. About 1,500 (3.8%) of roughly 39,000 compounds were called active. The list comes from a sample in which actives are over-represented; it also holds similar structures and randomly drawn compounds.

For the test, the system named is HSkMC (human skeletal muscle cells). Briefly: cytotoxicity call (relative viability < 0.9). The settings on record: 10 µM.
Regarding `Cc1noc(C)c1S(=O)(=O)N(C)C[C@H]1Oc2ccc(NC(=O)Nc3ccc4c(c3)OCO4)cc2CC(=O)N([C@H](C)CO)C[C@@H]1C`, the cytotoxicity call was “inactive”.

`CO[C@@H]1[C@@H](O)[C@H](O)[C@H](O)[C@H](O)[C@@H]1O`: the cytotoxicity call is “inactive”.

As for `C[C@@H]1CN([C@H](C)CO)C(=O)c2cc(NS(=O)(=O)c3ccccc3)ccc2O[C@@H](C)CCCCO[C@H]1CN(C)Cc1ccc(Cl)c(Cl)c1`, the cytotoxicity call was “inactive”.

For `CCC(=O)Nc1nc2[nH]c(COC)cc(=O)n2n1`, the cytotoxicity call was “inactive”.

`C[C@@H]1CN([C@H](C)CO)C(=O)c2cc(NC(=O)Nc3cccc4ccccc34)ccc2O[C@@H]1CN(C)C(=O)Nc1cccc2ccccc12`: the cytotoxicity call was “active”.

Regarding `Cc1noc(C)c1S(=O)(=O)N(C)C[C@H]1Oc2ccc(NS(C)(=O)=O)cc2CC(=O)N([C@H](C)CO)C[C@@H]1C`, the cytotoxicity call was “inactive”.

With `C[C@@H]1CCCCO[C@H](CN(C)C(=O)Nc2ccccc2)[C@@H](C)CN([C@H](C)CO)C(=O)c2cc(NC(=O)c3ccncc3)ccc2O1`, the cytotoxicity call was “inactive”.

As to `CN(c1c[nH]c(=O)[nH]c1=O)C1CCCCC1`, the cytotoxicity call is “inactive”.

With `C[C@@H]1CCCCO[C@@H](CN(C)CC2CCCCC2)[C@H](C)CN([C@@H](C)CO)C(=O)c2cc(NC(=O)Nc3ccc(C(F)(F)F)cc3)ccc2O1`, the cytotoxicity call was “active”.

As to `C[C@H](CO)N1C[C@H](C)[C@H](CN(C)C(=O)c2ccc3c(c2)OCO3)Oc2ncc(C#CCN(C)C)cc2C1=O`, the cytotoxicity call was “inactive”.

For the compound `CN(C)CCOc1c(Br)cc(/C=C/C(=O)NCCCOc2c(Br)cc(CCN(C)C)cc2Br)cc1Br`, the cytotoxicity call was “inactive”.

For `C[C@H]1CN([C@@H](C)CO)C(=O)c2cc(NS(=O)(=O)c3ccccc3)ccc2O[C@@H]1CN(C)Cc1ccc(-c2ccccc2)cc1`, the cytotoxicity call is “inactive”.

Regarding `COc1ccc(OCC(=O)NCC(=O)O)cc1`, the cytotoxicity call is “inactive”.

Take `CNc1nc(OCC#N)nc(N2CCCCC2)n1`: the cytotoxicity call is “inactive”.

Regarding `COc1cc2c(cc1OC)CN(C[C@H]1C[C@H](c3ccccc3)O[C@H](c3ccc(NC(=O)CCCCCCC(=O)NO)cc3)O1)CC2`, the cytotoxicity call is “active”.

Turning to `Cc1noc(C)c1NC(=O)Nc1ccc2c(c1)CC(=O)N([C@H](C)CO)C[C@@H](C)[C@H](CN(C)S(=O)(=O)c1cn(C)cn1)O2`, the cytotoxicity call was “inactive”.

On to `C[C@@H]1CCCCO[C@@H](CN(C)C(=O)Nc2ccc3c(c2)OCO3)[C@@H](C)CN([C@H](C)CO)C(=O)c2cc(NC(=O)NC3CCCCC3)ccc2O1`, for which the cytotoxicity call is “inactive”.

With `C[C@@H]1CCCCO[C@H](CN(C)C(=O)Nc2ccc(F)cc2)[C@@H](C)CN([C@H](C)CO)C(=O)c2cc(NC(=O)Nc3ccc4c(c3)OCO4)ccc2O1`, the cytotoxicity call is “inactive”.

With `C[C@H]1CN([C@@H](C)CO)C(=O)Cc2cc(NC(=O)Cc3cn(C)c4ccccc34)ccc2O[C@@H]1CN(C)Cc1ccc(C(=O)Nc2ccccc2N)cc1`, the cytotoxicity call was “inactive”.

Consider `C[C@H](CO)N1C[C@H](C)[C@@H](CN(C)S(=O)(=O)c2ccc(F)cc2)Oc2c(NC(=O)Nc3ccc(C(F)(F)F)cc3)cccc2C1=O`, for which the cytotoxicity call was “inactive”.

Regarding `COc1ccc(S(=O)(=O)Nc2ccc3c(c2)C(=O)N([C@H](C)CO)C[C@H](C)[C@H](CN(C)Cc2ccccc2)OCCCC[C@H](C)O3)cc1`, the cytotoxicity call is “inactive”.

Regarding `COc1ccccc1CNC(=O)C[C@@H]1C[C@@H]2c3cc(NC(=O)c4ccc5c(c4)OCO5)ccc3O[C@@H]2[C@H](CO)O1`, the cytotoxicity call is “inactive”.

Regarding `C(=N\c1ccccc1)/c1ccc(Oc2ccccc2)cc1`, the cytotoxicity call is “inactive”.

As to `C[C@H]1CCCCO[C@@H](CN(C)Cc2ccc(C(F)(F)F)cc2)[C@@H](C)CN([C@@H](C)CO)C(=O)c2cc(N(C)C)ccc2O1`, the cytotoxicity call was “inactive”.

Take `Cc1ccc(S(=O)(=O)N[C@H]2CC[C@@H](CC(=O)N3CCC(Cc4ccccc4)CC3)O[C@H]2CO)cc1`: the cytotoxicity call is “inactive”.

Regarding `COCC(=O)Nc1ccc2c(c1)OC[C@@H](C)N(C(=O)c1ccccc1F)C[C@@H](C)[C@@H](OC)CN(C)C2=O`, the cytotoxicity call was “inactive”.

Consider `COc1ccc(NC(=O)N(C)C[C@@H]2OCc3ccccc3-c3c(n(C)c4ccccc34)C(=O)N([C@H](C)CO)C[C@H]2C)cc1`, for which the cytotoxicity call is “inactive”.

Regarding `C[C@@H]1CCCCO[C@@H](CN(C)Cc2ccc(C(F)(F)F)cc2)[C@@H](C)CN([C@@H](C)CO)C(=O)c2cc(NC(=O)Nc3ccc4c(c3)OCO4)ccc2O1`, the cytotoxicity call is “inactive”.

Take `COc1ccc(NC(=O)Nc2ccc3c(c2)C(=O)N([C@H](C)CO)C[C@H](C)[C@@H](CN(C)Cc2ccc(C(F)(F)F)cc2)OCCCC[C@@H](C)O3)cc1`: the cytotoxicity call was “inactive”.

Consider `CC(C)(O)C#Cc1ccc([C@H]2[C@@H](CO)N3CCCCN(S(C)(=O)=O)C[C@@H]23)cc1`, for which the cytotoxicity call is “inactive”.

Turning to `C[C@@H]1CCCCO[C@@H](CN(C)C(=O)Cc2ccccc2)[C@H](C)CN([C@@H](C)CO)C(=O)c2cc(NC(=O)CCC(F)(F)F)ccc2O1`, the cytotoxicity call is “inactive”.

In the case of `C[C@@H]1CN([C@H](C)CO)C(=O)c2cc(NC(=O)Nc3ccccc3)ccc2O[C@H]1CN(C)Cc1ccc(C(F)(F)F)cc1`, the cytotoxicity call was “inactive”.

On to `CC(C)C[C@@H]1C(=O)O[C@H](C)C(=O)N(C)[C@@H](CC(C)C)C(=O)O[C@H](Cc2ccc(N3CCOCC3)cc2)C(=O)N(C)[C@@H](CC(C)C)C(=O)O[C@H](C)C(=O)N(C)[C@@H](CC(C)C)C(=O)O[C@H](Cc2ccc(N3CCOCC3)cc2)C(=O)N1C`, for which the cytotoxicity call was “active”.

With `C[C@H]1CCCCO[C@@H](CN(C)Cc2ccc3c(c2)OCO3)[C@@H](C)CN([C@@H](C)CO)C(=O)c2cc(NC(=O)Nc3cccc4ccccc34)ccc2O1`, the cytotoxicity call is “active”.

For `C[C@@H]1CN([C@@H](C)CO)S(=O)(=O)c2ccc(C#CCC3CCCC3)cc2O[C@@H]1CN(C)C(=O)CN(C)C`, the cytotoxicity call is “inactive”.

Take `C[C@@H]1CN([C@@H](C)CO)C(=O)c2cc(NC(=O)Nc3ccc(C(F)(F)F)cc3)ccc2O[C@@H]1CN(C)CC1CCCCC1`: the cytotoxicity call was “active”.

Turning to `C[C@H](CO)N1C[C@H](C)[C@@H](CN(C)Cc2ccc(C(F)(F)F)cc2)Oc2ccc(NC(=O)Nc3ccc(F)cc3)cc2CC1=O`, the cytotoxicity call was “active”.

In the case of `COc1ccc(S(=O)(=O)N(C)C[C@@H]2OCCCC[C@@H](C)Oc3ccc(NS(=O)(=O)c4cn(C)cn4)cc3C(=O)N([C@@H](C)CO)C[C@H]2C)cc1`, the cytotoxicity call is “inactive”.

On to `Cn1cnc(CCNC(=O)C[C@H]2CC[C@H]3[C@@H](COC[C@H](O)CN3C(=O)Nc3ccc(Cl)cc3)O2)c1`, for which the cytotoxicity call is “inactive”.

`C=CC[C@H](CC(=O)N(CCO)Cc1ccccc1)C(=O)NC[C@@H](OC(=O)[C@@H](CC=C)Cc1ccc(F)cc1)c1ccccc1`: the cytotoxicity call is “inactive”.

For `COc1ccc(S(=O)(=O)Nc2ccc3c(c2)CC(=O)N([C@H](C)CO)C[C@@H](C)[C@@H](CN(C)S(=O)(=O)c2ccc(OC)cc2)O3)cc1`, the cytotoxicity call was “inactive”.

On to `C=CCC[C@@H](Cc1ccc(F)cc1)C(=O)O[C@H](CNC(=O)[C@@H](CC=C)CC(=O)N[C@H](CO)Cc1ccccc1)c1ccccc1`, for which the cytotoxicity call was “inactive”.

For `CO[C@@H]1CN(C)C(=O)c2cc(NC(=O)c3ccccc3)ccc2OC[C@H](C)N(C(=O)CN(C)C)C[C@@H]1C`, the cytotoxicity call was “inactive”.

Turning to `COc1ccc(CN(C)C[C@@H]2OCCCC[C@H](C)Oc3ccc(NC(=O)Nc4ccc(F)cc4)cc3C(=O)N([C@H](C)CO)C[C@@H]2C)cc1`, the cytotoxicity call was “inactive”.

Regarding `C[C@H]1CN([C@@H](C)CO)C(=O)c2cc(NC(=O)NC3CCCCC3)ccc2O[C@H]1CN(C)Cc1ccc(-c2ccccc2)cc1`, the cytotoxicity call was “inactive”.

Regarding `CO[C@@H]1CN(C)C(=O)c2cc(NC(=O)C3CC3)ccc2OC[C@H](C)N(C(=O)C2CCOCC2)C[C@H]1C`, the cytotoxicity call was “inactive”.

Take `Cc1ccc(S(=O)(=O)Nc2ccc3c(c2)C(=O)N([C@@H](C)CO)C[C@@H](C)[C@@H](CN(C)Cc2ccc(Oc4ccccc4)cc2)O3)cc1`: the cytotoxicity call was “active”.

On to `C[C@@H]1CCCCO[C@H](CN(C)Cc2ccc3c(c2)OCO3)[C@@H](C)CN([C@H](C)CO)C(=O)c2cc(NC(=O)Nc3cccc4ccccc34)ccc2O1`, for which the cytotoxicity call was “inactive”.

As for `COc1ccc2c3c([nH]c2c1)[C@@H](CO)N(Cc1ccccc1)C[C@]13CCN(CC1)C(=O)Nc1cccc(c1)F`, the cytotoxicity call was “inactive”.

Take `COc1ccc(S(=O)(=O)N(C)C[C@H]2Oc3ncc(-c4ccncc4)cc3C(=O)N([C@@H](C)CO)C[C@@H]2C)cc1`: the cytotoxicity call is “inactive”.

As for `C[C@H](CO)N1C[C@H](C)[C@@H](CN(C)Cc2ccc(C(F)(F)F)cc2)Oc2ccc(NC(=O)Cc3cn(C)c4ccccc34)cc2C1=O`, the cytotoxicity call is “inactive”.

`C[C@@H]1CN([C@@H](C)CO)C(=O)c2c(c3ccccc3n2C)-c2ccccc2CO[C@H]1CN(C)Cc1ccc(C(F)(F)F)cc1`: the cytotoxicity call was “active”.

Take `C[C@H](CO)N1C[C@H](C)[C@H](CN(C)Cc2ccc3c(c2)OCO3)OCCCC[C@H](C)Oc2ccc(NC(=O)Nc3cccc4ccccc34)cc2C1=O`: the cytotoxicity call was “active”.

As to `Cc1ccc(/C=N/N(C)C2=NCCN2)o1`, the cytotoxicity call is “inactive”.

Consider `C[C@H](CO)N1C[C@H](C)[C@H](CN(C)C(=O)Nc2ccc(C(F)(F)F)cc2)Oc2c(NC(=O)Nc3cccc4ccccc34)cccc2C1=O`, for which the cytotoxicity call is “inactive”.

On to `COc1ccc(NC(=O)Nc2ccc3c(c2)CC(=O)N([C@@H](C)CO)C[C@H](C)[C@H](CN(C)Cc2ccc(C(F)(F)F)cc2)O3)cc1`, for which the cytotoxicity call was “active”.

`C[C@@H]1CN([C@@H](C)CO)C(=O)c2cc(NC(=O)c3ccccc3)ccc2O[C@@H](C)CCCCO[C@H]1CN(C)S(=O)(=O)c1cccs1`: the cytotoxicity call was “inactive”.

In the case of `C[C@@H]1CCCCO[C@@H](CN(C)C(=O)C2CCCCC2)[C@H](C)CN([C@H](C)CO)C(=O)c2cc(NC(=O)Nc3ccc(C(F)(F)F)cc3)ccc2O1`, the cytotoxicity call was “inactive”.

Turning to `COc1ccc(S(=O)(=O)Nc2ccc3c(c2)C(=O)N([C@H](C)CO)C[C@H](C)[C@@H](CN(C)C(=O)Nc2ccccc2)OCCCC[C@@H](C)O3)cc1`, the cytotoxicity call is “inactive”.

On to `COc1ccc(C[C@H](N)C(=O)N[C@H]2[C@@H](O)[C@@H](n3cnc4c(N(C)C)ncnc43)O[C@@H]2CO)cc1`, for which the cytotoxicity call was “active”.

Regarding `O=C(O)c1ccc(CCO)s1`, the cytotoxicity call was “inactive”.

Turning to `C[C@H](CO)N1C[C@H](C)[C@H](CN(C)C(=O)Nc2ccc(C(F)(F)F)cc2)Oc2ccc(NC(=O)Nc3ccc(F)cc3)cc2C1=O`, the cytotoxicity call is “active”.

For `COc1cccc(S(=O)(=O)Nc2ccc3c(c2)[C@@H]2C[C@H](CC(=O)NCC(F)(F)F)O[C@H](CO)[C@@H]2O3)c1`, the cytotoxicity call was “inactive”.

As to `COc1ccc(S(=O)(=O)N(C)C[C@@H]2OCCCC[C@H](C)Oc3ccc(NC(=O)Nc4ccc(C(F)(F)F)cc4)cc3C(=O)N([C@@H](C)CO)C[C@H]2C)cc1`, the cytotoxicity call is “inactive”.

In the case of `C[C@H]1CN([C@@H](C)CO)C(=O)c2cc(NC(=O)Nc3ccc(F)cc3)ccc2O[C@@H]1CN(C)Cc1ccc(Cl)c(Cl)c1`, the cytotoxicity call was “inactive”.

Regarding `COc1ccc2c3c([nH]c2c1)[C@H](CO)N(C[C@]13CCN(CC1)Cc1ccccc1OC)C(=O)Nc1ccc(cc1)F`, the cytotoxicity call was “inactive”.

Consider `COc1ccc(S(=O)(=O)N(C)C[C@H]2OCCCC[C@H](C)Oc3ccc(NC(=O)Nc4ccc(C(F)(F)F)cc4)cc3C(=O)N([C@@H](C)CO)C[C@@H]2C)cc1`, for which the cytotoxicity call was “inactive”.

On to `C[C@@H]1CCCCO[C@H](CN(C)Cc2ccc(Cl)c(Cl)c2)[C@@H](C)CN([C@@H](C)CO)C(=O)c2cc(NC(=O)Cc3ccccc3)ccc2O1`, for which the cytotoxicity call is “inactive”.

In the case of `CN(C)CCCNC(=O)C[C@@H]1CC[C@H]2[C@H](COc3ccc(NC(=O)NC4CCCC4)cc3C(=O)N2C)O1`, the cytotoxicity call is “inactive”.

Take `COc1ccccc1C(=O)Nc1ccc2c(c1)C(=O)N(C)[C@@H]1CC[C@@H](CC(=O)NCc3ccc(Cl)c(Cl)c3)O[C@@H]1CO2`: the cytotoxicity call is “inactive”.

`C[C@H](CO)N1C[C@H](C)[C@@H](CN(C)Cc2ccc(-c3ccccc3)cc2)Oc2ccc(NS(=O)(=O)c3ccccc3)cc2C1=O`: the cytotoxicity call was “inactive”.

Regarding `C[C@H]1CN([C@@H](C)CO)C(=O)c2cccc(NS(=O)(=O)c3ccc(F)cc3)c2O[C@H]1CN(C)C(=O)Nc1cccc2ccccc12`, the cytotoxicity call is “inactive”.

On to `Cc1ccc(S(=O)(=O)Nc2ccc3c(c2)C(=O)N([C@@H](C)CO)C[C@H](C)[C@@H](CN(C)Cc2ccc(Cl)c(Cl)c2)OCCCC[C@H](C)O3)cc1`, for which the cytotoxicity call is “active”.

As to `O=C(CCCCCCC(=O)Nc1ccc([C@H]2C[C@H](c3ccccc3)O[C@H](c3ccc(Oc4ccccc4)cc3)O2)cc1)NO`, the cytotoxicity call is “active”.

With `COc1ccc(S(=O)(=O)Nc2ccc3c(c2)C(=O)N([C@@H](C)CO)C[C@@H](C)[C@H](CN(C)C(=O)Nc2cccc4ccccc24)OCCCC[C@@H](C)O3)cc1`, the cytotoxicity call is “inactive”.

These data come from the antibiotic and cytotoxicity screens of Wong et al. (2023).
